# The supplement of paper PMC6555819
# Assays:
# Test in all cases: PBM binding z-score (relative to random genomic background probes); higher = stronger binding; sequences stand for … in GC…GCGATTGACAGCGTAGAATGAAGG
# [1] = test system: PPARg:RXRa DBDmut IVT, anti-RXR (DBD mutation: RXRa K156A/R161A, NR concentration 270 nM, RXRa partner concentration 90 nM)
# Procedure, shortened: (§1)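 Binding z-scores were set against random background probes. The data came from custom Agilent 4×180K protein-binding microarrays carrying double-stranded probes with 34-nt variable regions, incubated 1 h with ligand-free nuclear receptor dimers. Partner-specific antibodies detected binding, and scanned fluorescence was regression-normalized.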
# [2] = test system: PPARg:RXRa IVT, anti-PPARg (NR concentration 270 nM, RXRa partner concentration 90 nM)
# Procedure, shortened: as §1
# [3] = test system: PPARg DBDmut:RXRa IVT, anti-PPARg (DBD mutation: PPARg1 K132A/R137A, NR concentration 270 nM, RXRa partner concentration 90 nM)
# Procedure, shortened: as §1
# [4] = test system: PPARg DBDmut IVT, anti-PPARg (DBD mutation: PPARg1 K132A/R137A, NR concentration 270 nM)
# Procedure, shortened: as §1
# [5] = test system: PPARg homodimer (NR concentration 180 nM)
# Procedure, shortened: as §1
# [6] = test system: PXR:RXRa (NR concentration 270 nM, RXRa partner concentration 90 nM)
# Procedure, shortened: as §1
# [7] = test system: PXR homodimer (NR concentration 270 nM)
# Procedure, shortened: as §1
# [8] = test system: RARa:RXR (NR concentration 270 nM, RXRa partner concentration 90 nM)
# Procedure, shortened: as §1
# [9] = test system: RARa homodimer (NR concentration 270 nM)
# Procedure, shortened: as §1
# [10] = test system: RARb:RXRa (NR concentration 270 nM, RXRa partner concentration 90 nM)
# Procedure, shortened: as §1
# [11] = test system: RARb homodimer (NR concentration 270 nM)
# Procedure, shortened: as §1
# [12] = test system: RARg:RXRa (NR concentration 270 nM, RXRa partner concentration 90 nM)
# Procedure, shortened: as §1
# [13] = test system: RARg homodimer (NR concentration 270 nM)
# Procedure, shortened: as §1
# [14] = test system: RXRa DBDmut IVT, anti-RXR (DBD mutation: RXRa K156A/R161A, NR concentration 90 nM)
# Procedure, shortened: as §1
# [15] = test system: RXRa homodimer (NR concentration 180 nM)
# Procedure, shortened: as §1
# [16] = test system: THRa:RXRa (NR concentration 90 nM, RXRa partner concentration 90 nM)
# Procedure, shortened: as §1
# [17] = test system: THRa homodimer (NR concentration 90 nM)
# Procedure, shortened: as §1
# [18] = test system: VDR:RXRa (NR concentration 270 nM, RXRa partner concentration 90 nM)
# Procedure, shortened: as §1
# [19] = test system: VDR homodimer (NR concentration 270 nM)
# Procedure, shortened: as §1
Sequence,PBM binding z-score [1],PBM binding z-score [2],PBM binding z-score [3],PBM binding z-score [4],PBM binding z-score [5],PBM binding z-score [6],PBM binding z-score [7],PBM binding z-score [8],PBM binding z-score [9],PBM binding z-score [10],PBM binding z-score [11],PBM binding z-score [12],PBM binding z-score [13],PBM binding z-score [14],PBM binding z-score [15],PBM binding z-score [16],PBM binding z-score [17],PBM binding z-score [18],PBM binding z-score [19]
CCTAGCAGGCCAATCCGGGTCACTCAAGGCTTGA,2.27,2.8,-1.26,-0.765,0.726,2.79,-0.246,2.23,-0.442,1.63,2.35,1.67,1.42,0.0497,1.65,4.38,1.72,2,0.638
CTCGAAATGTCGTGCTCAGGTGAGTATACCAAAC,-0.127,0.323,0.0105,0.169,-0.101,-0.206,-0.0833,0.0583,0.245,0.417,0.0938,0.145,0.0439,0.155,-0.16,1.53,0.939,0.0153,0.16
CAAACTAGGTCACCGGCAGGTCAAAGTCCGCATG,8.64,8.72,2.38,0.783,4.83,5.26,0.922,6.42,1.55,4.93,5.08,7.9,7.05,2.05,6.42,4.37,3.02,5.36,2.72
TTACCAAGGTGAAAGTTCGTTGATGCACGCCTTG,1.85,4.23,0.268,0.287,0.78,2.73,1.54,2.73,0.264,2.24,1.67,2.35,1.2,1.14,2.86,2.41,0.508,2.12,2.05
ATCTCTAGGTAAAAGTTCAGGGAATCCCGAGGAT,2.01,3.72,1.02,1.51,1.25,1.96,1.15,2.06,1.33,2.62,2.58,2.3,2.18,0.858,2.15,1.54,0.461,1.54,1.7
TAGCATAGGTCAGATCGGGCCAGTATACGCTATA,-0.136,0.798,-0.196,-0.529,0.679,2.5,-0.583,2.5,-0.285,3.37,2.53,3.8,3.77,-0.503,2.97,4.24,-1.1,1.77,-0.438
CCTAGCATGCCAGGGTCACTCAAGCATTTCGCTT,-0.246,0.391,-0.691,-1.32,0.817,2.61,-0.116,3.17,-0.337,2.35,2.54,2.81,2.01,0.413,3.35,2.95,1.01,2.59,0.827
CCTTACGGGTCACTGACAGGTTTTAGCATTTGGA,3.46,3.56,0.228,0.218,2.26,2.98,-0.502,4.09,1.06,3.88,3.06,4.89,4.41,1.81,4.92,2.53,0.0377,3.31,1.01
